# Compound activity (PubChem BioAssay)
# Most compounds without a hit are left out; they make up all but 19% or so of the library.
# TDP1 cell noCPT: qHTS for Inhibitors of human tyrosyl-DNA phosphodiesterase 1 (TDP1): qHTS in cells in absence of CPT; Potency, µM (doses to about 46.2 µM), inactives show at the top dose activity change, negative = growth inhibition, most hits filed as inhibitors; 420,000 compounds, 15% hits; DT40 Tdp1-/- hTDP1 cells, no CPT, ATP luminescence, 48 h; further: potency means the concentration at half of the fitted maximal effect; on the % scale 0 is the no-effect control and ±100 the full control effect; nearly all actives have a fitted effect of over 55% in size
#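 DT40 Tdp1-/-;hTDP1 cells, no CPT (DMSO vehicle only), 400 cells/well; compounds pin-transferred; ≥48 hr, 37 °C; CellTiter-Glo 30 min RT dark, luminescence read.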
# TDP1 block: qHTS Assay for Inhibitors of Tyrosyl-DNA Phosphodiesterase (TDP1). recombinant TDP1, AlphaScreen DNA substrate cleavage. Potency, µM (series often up to 130 µM), without a hit: at the highest dose activity change, negative = inhibition, actives largely listed as inhibitors. 350,000 compounds, 0.28% hits; further: potency means the concentration at half of the fitted maximal effect; on the % scale 0 is the no-effect control and ±100 the full control effect; nearly all actives have a fitted effect of over 40% in size
# Target sequence (Q9NUW8 whole entry, looked up): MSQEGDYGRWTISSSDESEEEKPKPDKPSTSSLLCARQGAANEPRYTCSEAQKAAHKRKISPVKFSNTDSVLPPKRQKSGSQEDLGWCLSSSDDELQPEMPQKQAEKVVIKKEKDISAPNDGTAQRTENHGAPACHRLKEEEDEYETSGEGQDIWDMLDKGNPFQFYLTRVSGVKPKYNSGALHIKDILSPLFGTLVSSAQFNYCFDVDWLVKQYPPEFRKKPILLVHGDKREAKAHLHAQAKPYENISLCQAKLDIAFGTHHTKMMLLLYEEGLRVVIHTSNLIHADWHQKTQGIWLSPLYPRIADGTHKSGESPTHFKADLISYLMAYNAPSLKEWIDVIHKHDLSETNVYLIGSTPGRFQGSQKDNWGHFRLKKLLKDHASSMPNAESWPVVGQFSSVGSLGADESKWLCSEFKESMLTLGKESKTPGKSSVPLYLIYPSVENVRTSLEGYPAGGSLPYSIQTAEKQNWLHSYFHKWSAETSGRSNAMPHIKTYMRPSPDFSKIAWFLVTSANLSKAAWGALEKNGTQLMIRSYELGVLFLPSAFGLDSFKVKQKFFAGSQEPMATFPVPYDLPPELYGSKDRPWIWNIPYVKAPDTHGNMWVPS
#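 E. coli-derived human Tdp1, 1 nM final. Cpd preinc 15 min RT; substrate 15 nM final, 5 min RT; AS bead mix 10 ug/ml final, 10 min RT. Signal loss = tyrosine-FITC cleavage. No-enzyme wells = max signal.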
# DT40 TDP1 CPT: qHTS for Inhibitors of human tyrosyl-DNA phosphodiesterase 1 (TDP1): qHTS in cells in presence of CPT | Potency, µM (doses to about 46.2 µM), for the others: at the highest dose activity change, negative = growth inhibition, usual class: inhibitors | 420,000 compounds, 12% hits | chicken DT40 Tdp1-/-;hTDP1 cells + 20 nM CPT, ATP luminescence, 48 h; further: potency means the concentration at half of the fitted maximal effect; on the % scale 0 is the no-effect control and ±100 the full control effect; nearly all actives have a fitted effect of over 55% in size
#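 Chicken DT40 Tdp1-/- cells stably complemented with human TDP1 were seeded at 400 cells/well in medium containing 20 nM camptothecin, exposed to pin-transferred compounds, and grown at 37 °C for at least 48 hr. Viability was read as ATP luminescence.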
# TGFb inhibitor: qHTS for Inhibitors of TGF-b; HepG2 CAGA-GFP TGF-b/SMAD3 reporter, GFP fluorescence, 18 h; TGF-beta stimulated, 500 pg/mL final; 410,000 compounds, 1.2% hits; AID 588855, 2011; Potency, µM (highest dose often 46.1 µM), for the others: top-dose activity, negative = inhibition, usual class: inhibitors; further: potency means the concentration at half of the fitted maximal effect; on the % scale 0 is the no-effect control and ±100 the full control effect; nearly all actives have a fitted effect of over 65% in size
#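 HEPG2 CAGA-GFP, 1000 cells/well; 2 h settle, 37 C; cpd via pin tool; TGF-b 500 pg/mL final; 18 h, 37 C; GFP imaging ex488/em500-530; %Activity normalised to -TGF-b and +DMSO controls; CRC fit, curve class.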
# IL1B secr inh: qHTS for Inhibitors of Inflammasome Signaling: IL-1-beta AlphaLISA Primary Screen. THP-1 LPS/ATP IL-1B secretion, AlphaLISA, 16 h; active compounds read low. activity change, % at 57.5 µM. 360,000 compounds, 4.7% hits; in the data active means activity change below about -50%; inconclusive means mostly about -30% to -49%; further: on the % scale 0 is the no-effect control and ±100 the full control effect
#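 Secreted IL-1B measured by AlphaLISA bead assay after 16 h compound exposure of THP-1 cells; compounds (final up to 57.5 uM) added 1 h before LPS (250 ng/mL) and ATP (1.25 mM) stimulation; lower signal means less secretion.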
# HepG2 tox-1: qHTS for Inhibitors of TGF-b: Cytotox Counterscreen. HepG2 CAGA-GFP viability, ATP luminescence, 18 h. Potency, µM (doses to about 46.1 µM), inactives show at the top dose activity change, negative = cytotoxicity, usual class: cytotoxic. 410,000 compounds, 0.76% hits; further: potency means the concentration at half of the fitted maximal effect
#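 CellTiter-Glo luminescence gave cytotoxicity after 18 hours at 37 degrees C. The cells were HepG2 CAGA-GFP in 1% FBS DMEM, stimulated with 500 pg/mL TGF-beta after compound addition. %Activity was normalised to no-cell wells (complete cell-killing) and DMSO (no toxicity), and curves were fitted and classified.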
# TGFb confirm: qHTS for Inhibitors of TGF-b: Confirmation of Cherry Picks; shares compounds with TGFb inhibitor; 1,600 compounds, 63% hits; HepG2 CAGA-GFP TGF-b reporter, GFP fluorescence, 18 h; cells stimulated with TGF-beta, 500 pg/mL; Potency, µM (top dose mostly 46.1 µM), inactives show at the highest dose activity, negative = inhibition, hits mostly inhibitors; AID 720534, 2013; further: potency means the concentration at half of the fitted maximal effect; on the % scale 0 is the no-effect control and ±100 the full control effect; nearly all actives have a fitted effect of over 65% in size
# HepG2 tox-2: qHTS for Inhibitors of TGF-b: Cytotox Counterscreen for Cherry Picks; shares compounds with TGFb inhibitor; HepG2 CAGA-GFP viability, ATP luminescence, 18 h; cells stimulated with TGF-beta, 500 pg/mL; Potency, µM (titrated, usually from 46.1 µM), for the others: at the highest dose activity, negative = cytotoxicity, most hits filed as inhibitors; 1,600 compounds, 27% hits; further: potency means the concentration at half of the fitted maximal effect; on the % scale 0 is the no-effect control and ±100 the full control effect; nearly all actives have a fitted effect of over 70% in size
# CCL64 TGFb inh: qHTS for Inhibitors of TGF-b: CCL64 Cells Orthogonal Assay for Cherry Picks; shares compounds with TGFb inhibitor; CCL64 CAGA-GFP reporter, TGF-b stimulated, GFP fluorescence, 18 h; Potency, µM (highest dose often 46.1 µM), for the others: at the top dose activity, negative = inhibition, most hits filed as inhibitors; 1,600 compounds, 41% hits; further: potency means the concentration at half of the fitted maximal effect; nearly all actives have a fitted effect of over 65% in size
# COP TGFb inh: qHTS for Inhibitors of TGF-b: Hit Validation in HepG2 Cells using COP promoter | 1,600 compounds, 3% hits | Potency, µM (doses to about 46.1 µM), without a hit: top-dose activity, negative = inhibition, actives largely listed as inhibitors | shares compounds with TGFb inhibitor | HepG2 COP-GFP TGF-b reporter, GFP fluorescence, 18 h; cells stimulated by added recombinant TGF-beta; further: potency means the concentration at half of the fitted maximal effect; nearly all actives have a fitted effect of over 70% in size
# * hit, by the source's call; ? = inconclusive; nt = not tested or not shown. Unless noted, the call rests on the fitted dose curve; in most records, active means well fitted curve in the direction sought with a large enough effect; inconclusive means small, poorly fitted or top-dose-only effect, or another doubt; inactive means no such curve, though single readings can be large; an effect the other way counts as inactive or inconclusive.
SMILES,TDP1 cell noCPT,TDP1 block,DT40 TDP1 CPT,TGFb inhibitor,IL1B secr inh,HepG2 tox-1,TGFb confirm,HepG2 tox-2,CCL64 TGFb inh,COP TGFb inh
Cc1ccc(CNC(=O)C(=O)NCC(c2cccs2)S(=O)(=O)c2ccc(C)cc2)cc1 (centres undefined),?,5%,?,-16%,nt,-16%,nt,nt,nt,nt
O=c1cc(N2CCN(c3ccccc3)CC2)[nH]c(=O)n1C1CCCCC1,-21%,2%,-11%,-27%,5,-25%,nt,nt,nt,nt
COC(=O)c1cnn(-c2ccc(F)cc2F)c1/C=N/NC(=S)NC(C)(C)C,?,4%,?,-1%,34,-25%,nt,nt,nt,nt
O=C(/C=C/c1ccc(O)c(O)c1)c1ccc(O)cc1O,nt,11%,nt,nt,nt,nt,nt,nt,nt,nt
CNc1ccc(/C=C(\C#N)C(=O)Nc2ccccn2)cc1[N+](=O)[O-],-15%,7%,-1%,-1%,9,-37%,nt,nt,nt,nt
COc1ccc(CNc2cccc3[nH]c(C(F)(F)F)nc23)cc1OC,21µM*,nt,?,5.6µM*,-9,-31%,?,-4%,-21%,-9%
CCn1c2ccccc2c2cc(/C=N/NC(=O)c3ccccc3C)ccc21,2.6µM*,3%,2.6µM*,4µM*,51,-12%,8.2µM*,4.1µM*,?,18%
COc1ccc(-c2csc(NC(=O)c3ccccc3NS(=O)(=O)c3ccc(C)cc3)n2)cc1,15µM*,2%,?,3.5µM*,-21,-44%,6.5µM*,9.2µM*,5.2µM*,46%
Cc1ccc(CNC(=O)c2cc(=O)c3cc(C)c(C)cc3o2)cc1,-27%,-12%,-18%,16%,nt,-3%,nt,nt,nt,nt
Cc1ccc(CNc2nc3ccc(Cl)cc3n3nnnc23)cc1,-9%,-5%,-9%,33%,nt,-38%,nt,nt,nt,nt
CCCOc1ccccc1N/C(=N/c1nc(C)cc(C)n1)NC(=O)COc1ccc(OC)cc1,16µM*,8%,21µM*,10µM*,?,-7%,13µM*,-27%,?,24%
CN(Cc1cccc(Cl)c1Cl)C(=O)c1cccc(S(=O)(=O)N2CCN(Cc3ccccc3)CC2)c1,16µM*,3%,?,8.9µM*,-11,-1%,10µM*,?,?,13%
O=C(c1ccc2snnc2c1)N1CCN(c2ccccc2)CC1,-19%,8%,-6%,0%,-14,-12%,nt,nt,nt,nt
COCCCn1c(=N)c(S(=O)(=O)c2ccccc2)cc2c(=O)n3cccc(C)c3nc21,nt,nt,nt,6%,nt,-24%,nt,nt,nt,nt
Cc1cccc(C)c1OCC(=O)Nc1oc(-c2ccccc2)c(-c2ccccc2)c1C#N,?,nt,?,13µM*,-17,-5%,?,?,?,27%
Cc1ccc(NCC(=O)c2ccc([N+](=O)[O-])cc2)cc1,?,8%,?,25%,-2,-1%,nt,nt,nt,nt
Cc1cc(C)c2c(N)c3ccccc3nc2n1,23µM*,-4%,?,11µM*,-89*,10%,21µM*,18µM*,13µM*,5%
COc1cc(O)c(C(CC(=O)N2CCCC2)c2cc(OC)c(OC)c(OC)c2)c(OC)c1 (centres undefined),-5%,14%,-6%,31%,1,19%,5%,1%,-13%,-7%
CC(O)(c1ccc(F)c(F)c1)c1nc(-c2cccc(F)c2)cs1 (centres undefined),?,nt,?,?,20,-24%,nt,nt,nt,nt
CCN(CC)C(=O)c1cc(-c2ccc3c(c2)OCO3)on1,0%,nt,9%,-2%,-3,-1%,nt,nt,nt,nt
Cc1ccc(OCCCC(=O)Nc2ccc(Cl)c(S(=O)(=O)N3CCOCC3)c2)cc1,18µM*,0%,?,8.9µM*,?,-27%,?,?,3%,1%
CC1=Nc2ccccc2/C1=C\c1sc(Nc2ccc(C)cc2)nc1O,0.92µM*,0%,0.58µM*,11µM*,-53*,-3%,5.2µM*,?,5.2µM*,17%
OCc1cccc[n+]1Cc1ccccc1,0%,nt,4%,-17%,16,4%,nt,nt,nt,nt
Cc1ccc(-c2csc(Cc3nc(-c4cc5ccccc5oc4=O)cs3)n2)cc1,23µM*,-4%,18µM*,?,-27,-16%,?,-16%,5%,-1%
O=C(N/N=C/c1ccccc1O)c1cccc2ccccc12,4.1µM*,nt,5.8µM*,8.9µM*,98,-21%,?,?,?,16%
Cc1cc(C)cc(NS(=O)(=O)c2ccc(-c3cnc(C4CC4)o3)cc2)c1,0.82µM*,6%,0.82µM*,7.9µM*,24,-108%,8.2µM*,?,5.2µM*,15%
